What all share (test): DAPPL (digital affinity profiling via proximity ligation, sequencing); 10 mM Tris-HCl pH 7.5, 50 mM NaCl, 1 mM DTT, 4% glycerol, room temperature, 30 min; GST-TFs on glutathione beads, 16-mer random dsDNA library, 0.1% formaldehyde crosslink after washing; high values mean tight binding
The target in assay [1] is T1, FEV (Homo sapiens, UniProt Q99581 1-238).
T1 sequence: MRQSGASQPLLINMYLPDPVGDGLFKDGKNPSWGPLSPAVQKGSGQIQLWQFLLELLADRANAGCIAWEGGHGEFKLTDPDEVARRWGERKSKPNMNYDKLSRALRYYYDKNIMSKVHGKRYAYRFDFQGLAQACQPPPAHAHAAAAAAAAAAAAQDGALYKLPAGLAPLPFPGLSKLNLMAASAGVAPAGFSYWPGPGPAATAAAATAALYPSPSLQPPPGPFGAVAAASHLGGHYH
To be noted: protein: recombinant; tags: N-terminal GST; dsDNA, one strand shown. A digest of the protocol: (§1)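 Binding signal is defined as a hexamer's read frequency for one factor over its frequency for the tag-only sample. To obtain reads, GST-fused human transcription factors were expressed in yeast, captured on glutathione beads, barcoded with DNA and pooled with that sample. Pools met 200 nmole of a 16-mer random double-stranded DNA library in Tris/NaCl/DTT/glycerol buffer for 30 min at room temperature before washing, 0.1% formaldehyde crosslinking, proximity ligation (BsaI/T4 ligase, 1 h, 37 °C), PCR and Illumina NextSeq500 sequencing.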

For assay [2], the target named is ETV5 (Homo sapiens, UniProt P41161 1-510). As to conditions: protein: recombinant; tags: N-terminal GST; dsDNA, one strand shown. The procedure, abridged: as §1
Chain of ETV5 (P41161 whole entry): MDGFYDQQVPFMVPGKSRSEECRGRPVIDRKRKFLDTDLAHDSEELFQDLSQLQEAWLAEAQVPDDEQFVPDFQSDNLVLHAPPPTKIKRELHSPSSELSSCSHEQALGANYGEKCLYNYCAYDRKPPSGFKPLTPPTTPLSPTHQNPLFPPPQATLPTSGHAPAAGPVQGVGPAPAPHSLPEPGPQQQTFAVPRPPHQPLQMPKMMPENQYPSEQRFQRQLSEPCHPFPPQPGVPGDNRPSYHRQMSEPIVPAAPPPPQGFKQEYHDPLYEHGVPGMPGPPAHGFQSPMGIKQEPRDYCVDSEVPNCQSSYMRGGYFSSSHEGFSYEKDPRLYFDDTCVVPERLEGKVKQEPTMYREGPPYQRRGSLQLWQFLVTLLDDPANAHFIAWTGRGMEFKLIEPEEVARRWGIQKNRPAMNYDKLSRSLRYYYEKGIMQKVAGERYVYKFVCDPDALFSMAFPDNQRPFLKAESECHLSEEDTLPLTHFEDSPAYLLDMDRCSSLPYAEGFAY
Assay [3] deals with HSF1 (Homo sapiens, UniProt Q00613 1-529). As to conditions: protein: recombinant; tags: N-terminal GST; chain copies: 3; dsDNA, one strand shown. The procedure, abridged:
as §1

Assay [4] addresses T2, SPIC (Homo sapiens, UniProt Q8N5J4 1-248).
T2 sequence: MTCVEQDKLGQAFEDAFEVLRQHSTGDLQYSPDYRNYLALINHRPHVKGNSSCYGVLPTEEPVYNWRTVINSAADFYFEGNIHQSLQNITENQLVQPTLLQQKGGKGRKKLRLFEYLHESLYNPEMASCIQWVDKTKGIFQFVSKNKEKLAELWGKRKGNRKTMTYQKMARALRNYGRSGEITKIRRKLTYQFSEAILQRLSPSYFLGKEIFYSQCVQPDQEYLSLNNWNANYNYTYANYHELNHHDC
To be noted: protein: recombinant; tags: N-terminal GST; dsDNA, one strand shown. The procedure, abridged:
as §1

In assay [5] the target is ELF4 (Homo sapiens, UniProt Q99607 1-663). As to conditions: protein: recombinant; tags: N-terminal GST; dsDNA, one strand shown. A digest of the protocol: as §1
Chain of ELF4 (Q99607 whole entry): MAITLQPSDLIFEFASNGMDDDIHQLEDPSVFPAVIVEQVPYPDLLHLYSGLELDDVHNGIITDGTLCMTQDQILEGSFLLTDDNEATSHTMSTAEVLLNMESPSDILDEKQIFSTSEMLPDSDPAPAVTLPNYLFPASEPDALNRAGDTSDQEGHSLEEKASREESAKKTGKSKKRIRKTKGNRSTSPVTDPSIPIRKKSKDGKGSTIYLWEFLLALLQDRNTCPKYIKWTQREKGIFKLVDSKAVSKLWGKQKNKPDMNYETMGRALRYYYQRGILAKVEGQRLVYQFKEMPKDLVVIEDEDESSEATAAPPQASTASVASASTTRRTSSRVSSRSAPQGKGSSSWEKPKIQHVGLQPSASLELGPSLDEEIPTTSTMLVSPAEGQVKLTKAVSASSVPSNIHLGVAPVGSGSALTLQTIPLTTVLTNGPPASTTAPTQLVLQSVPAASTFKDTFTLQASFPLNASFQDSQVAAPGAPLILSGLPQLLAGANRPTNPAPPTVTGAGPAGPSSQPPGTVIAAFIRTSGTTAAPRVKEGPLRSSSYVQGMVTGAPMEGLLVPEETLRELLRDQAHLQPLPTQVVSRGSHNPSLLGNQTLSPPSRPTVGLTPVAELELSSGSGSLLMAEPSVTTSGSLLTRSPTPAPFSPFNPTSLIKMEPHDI
Assay [6] has as its target T3, ELK4 (Homo sapiens, UniProt P28324-2 1-405).
T3 sequence: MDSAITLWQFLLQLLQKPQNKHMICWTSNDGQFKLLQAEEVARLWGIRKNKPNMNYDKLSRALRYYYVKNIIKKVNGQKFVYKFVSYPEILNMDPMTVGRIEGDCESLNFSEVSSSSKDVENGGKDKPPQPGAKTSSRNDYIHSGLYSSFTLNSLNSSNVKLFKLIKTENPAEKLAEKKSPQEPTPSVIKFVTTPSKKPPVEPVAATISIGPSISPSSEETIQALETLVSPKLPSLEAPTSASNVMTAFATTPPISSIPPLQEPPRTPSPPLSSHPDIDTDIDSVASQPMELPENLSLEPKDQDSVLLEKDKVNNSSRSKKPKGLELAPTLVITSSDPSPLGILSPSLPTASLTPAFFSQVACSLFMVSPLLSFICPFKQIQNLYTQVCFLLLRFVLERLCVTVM
As to conditions: protein: recombinant; tags: N-terminal GST; dsDNA, one strand shown. The procedure, abridged: as §1

Assay [7] addresses T4, ETV2 (Homo sapiens, UniProt O00321 1-342).
T4 sequence: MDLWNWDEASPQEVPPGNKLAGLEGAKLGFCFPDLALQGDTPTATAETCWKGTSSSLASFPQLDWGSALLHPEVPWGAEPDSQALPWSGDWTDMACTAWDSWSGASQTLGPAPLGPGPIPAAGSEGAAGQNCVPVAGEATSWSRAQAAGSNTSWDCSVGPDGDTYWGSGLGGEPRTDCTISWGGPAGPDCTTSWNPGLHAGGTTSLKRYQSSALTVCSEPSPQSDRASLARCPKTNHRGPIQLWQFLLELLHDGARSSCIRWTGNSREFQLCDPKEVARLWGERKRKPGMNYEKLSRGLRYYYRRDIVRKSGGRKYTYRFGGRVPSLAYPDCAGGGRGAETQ
To be noted: protein: recombinant; tags: N-terminal GST; dsDNA, one strand shown. The procedure, abridged:
as §1

In assay [8] the target is T5, ELF3 (Homo sapiens, UniProt P78545 1-371).
T5 sequence: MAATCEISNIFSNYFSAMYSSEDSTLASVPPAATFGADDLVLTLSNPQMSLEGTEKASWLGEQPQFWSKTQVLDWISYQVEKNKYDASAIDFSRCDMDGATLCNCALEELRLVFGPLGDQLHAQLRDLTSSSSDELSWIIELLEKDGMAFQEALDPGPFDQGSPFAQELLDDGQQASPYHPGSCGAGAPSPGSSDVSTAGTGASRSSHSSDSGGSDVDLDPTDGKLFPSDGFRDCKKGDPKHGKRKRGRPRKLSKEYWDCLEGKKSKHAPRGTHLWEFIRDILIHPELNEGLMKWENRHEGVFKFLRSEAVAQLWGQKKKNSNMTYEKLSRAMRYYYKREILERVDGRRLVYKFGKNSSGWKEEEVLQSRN
As to conditions: protein: recombinant; tags: N-terminal GST; dsDNA, one strand shown. A digest of the protocol: as §1

The target of assay [9] is CRX (Homo sapiens, UniProt O43186 1-299). To be noted: protein: recombinant; tags: N-terminal GST; dsDNA, one strand shown. The procedure, abridged: as §1
Chain of CRX (O43186 whole entry): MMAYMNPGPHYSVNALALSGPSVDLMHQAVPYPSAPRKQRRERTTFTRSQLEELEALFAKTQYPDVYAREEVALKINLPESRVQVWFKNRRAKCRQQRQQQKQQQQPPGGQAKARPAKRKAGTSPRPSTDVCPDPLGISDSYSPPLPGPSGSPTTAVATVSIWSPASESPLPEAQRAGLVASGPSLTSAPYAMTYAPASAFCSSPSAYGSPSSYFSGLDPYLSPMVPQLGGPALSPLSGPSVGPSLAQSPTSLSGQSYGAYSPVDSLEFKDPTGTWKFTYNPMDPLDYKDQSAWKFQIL
Assay [10] has as its target ETV1 (Homo sapiens, UniProt P50549 1-477). As to conditions: protein: recombinant; tags: N-terminal GST; dsDNA, one strand shown. A digest of the protocol:
as §1

Assay [11] concerns the target T6, ERF (Homo sapiens, UniProt P50548 1-548).
T6 sequence: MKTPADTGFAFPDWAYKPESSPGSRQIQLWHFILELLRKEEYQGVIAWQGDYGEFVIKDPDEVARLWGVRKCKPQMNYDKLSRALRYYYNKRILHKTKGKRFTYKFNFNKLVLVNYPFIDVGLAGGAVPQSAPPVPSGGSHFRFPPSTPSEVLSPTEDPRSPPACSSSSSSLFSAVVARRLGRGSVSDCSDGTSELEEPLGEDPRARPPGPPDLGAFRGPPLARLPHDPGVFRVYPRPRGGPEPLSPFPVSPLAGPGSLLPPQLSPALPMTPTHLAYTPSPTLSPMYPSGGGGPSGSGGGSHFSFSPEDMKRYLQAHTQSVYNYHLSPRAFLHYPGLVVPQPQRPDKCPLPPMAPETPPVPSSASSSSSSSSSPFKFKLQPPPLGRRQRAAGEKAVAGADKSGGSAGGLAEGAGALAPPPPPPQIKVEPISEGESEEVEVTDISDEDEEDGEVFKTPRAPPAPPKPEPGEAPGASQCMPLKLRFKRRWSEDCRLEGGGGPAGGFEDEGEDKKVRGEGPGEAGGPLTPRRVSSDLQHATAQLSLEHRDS
To be noted: protein: recombinant; tags: N-terminal GST; dsDNA, one strand shown. A digest of the protocol: as §1

The target in assay [12] is T7, ETV3L (Homo sapiens, UniProt Q6ZN32 1-361).
T7 sequence: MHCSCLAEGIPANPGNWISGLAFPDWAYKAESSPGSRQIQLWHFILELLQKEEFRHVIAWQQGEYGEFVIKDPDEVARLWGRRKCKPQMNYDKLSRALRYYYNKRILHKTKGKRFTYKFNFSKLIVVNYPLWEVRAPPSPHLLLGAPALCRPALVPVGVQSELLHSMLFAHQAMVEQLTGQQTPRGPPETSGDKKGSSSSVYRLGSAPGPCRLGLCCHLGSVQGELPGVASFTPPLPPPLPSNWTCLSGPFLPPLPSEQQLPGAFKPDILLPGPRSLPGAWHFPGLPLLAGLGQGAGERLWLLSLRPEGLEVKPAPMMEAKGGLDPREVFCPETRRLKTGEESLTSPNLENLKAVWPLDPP
As to conditions: protein: recombinant; tags: N-terminal GST; dsDNA, one strand shown. A digest of the protocol: as §1

Assay [13] concerns the target T8, ETS2 (Homo sapiens, UniProt P15036 1-469).
T8 sequence: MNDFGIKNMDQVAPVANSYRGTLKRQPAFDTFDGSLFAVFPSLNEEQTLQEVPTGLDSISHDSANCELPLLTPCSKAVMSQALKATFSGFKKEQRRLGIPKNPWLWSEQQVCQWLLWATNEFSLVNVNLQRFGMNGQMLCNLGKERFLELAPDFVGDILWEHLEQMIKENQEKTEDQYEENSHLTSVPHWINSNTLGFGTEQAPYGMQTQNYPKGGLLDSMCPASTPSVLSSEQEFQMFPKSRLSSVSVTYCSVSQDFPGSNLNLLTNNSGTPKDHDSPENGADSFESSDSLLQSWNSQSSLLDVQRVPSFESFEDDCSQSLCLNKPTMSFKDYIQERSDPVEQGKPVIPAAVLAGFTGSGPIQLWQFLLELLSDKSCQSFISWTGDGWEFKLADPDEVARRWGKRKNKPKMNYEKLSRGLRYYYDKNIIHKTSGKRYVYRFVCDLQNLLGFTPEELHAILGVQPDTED
As to conditions: protein: recombinant; tags: N-terminal GST; dsDNA, one strand shown. The procedure, abridged:
as §1

In assay [14] the target is T9, SPDEF (Homo sapiens, UniProt O95238 1-335).
T9 sequence: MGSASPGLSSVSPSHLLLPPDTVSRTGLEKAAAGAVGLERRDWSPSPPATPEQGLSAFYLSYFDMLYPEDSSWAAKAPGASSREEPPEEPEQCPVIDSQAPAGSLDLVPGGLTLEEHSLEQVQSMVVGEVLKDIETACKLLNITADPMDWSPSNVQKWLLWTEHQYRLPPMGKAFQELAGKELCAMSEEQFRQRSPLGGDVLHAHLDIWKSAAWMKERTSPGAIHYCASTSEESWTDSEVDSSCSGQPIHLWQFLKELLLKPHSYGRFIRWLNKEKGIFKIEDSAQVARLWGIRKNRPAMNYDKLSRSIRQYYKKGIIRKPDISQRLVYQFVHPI
As to conditions: protein: recombinant; tags: N-terminal GST; dsDNA, one strand shown. A digest of the protocol:
as §1

For assay [15], the target named is T10, ETV7 (Homo sapiens, UniProt Q9Y603 1-341).
T10 sequence: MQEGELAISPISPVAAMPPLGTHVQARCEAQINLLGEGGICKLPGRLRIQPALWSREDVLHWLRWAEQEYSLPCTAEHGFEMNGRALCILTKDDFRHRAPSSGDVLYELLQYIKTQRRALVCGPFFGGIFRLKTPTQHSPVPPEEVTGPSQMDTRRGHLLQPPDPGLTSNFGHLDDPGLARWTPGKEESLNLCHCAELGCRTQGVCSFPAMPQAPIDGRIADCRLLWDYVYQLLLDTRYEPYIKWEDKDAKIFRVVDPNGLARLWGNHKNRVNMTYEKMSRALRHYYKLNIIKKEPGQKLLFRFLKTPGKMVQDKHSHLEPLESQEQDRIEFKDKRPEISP
To be noted: protein: recombinant; tags: N-terminal GST; dsDNA, one strand shown. A digest of the protocol: as §1

Assay [16] deals with T11, ELF5 (Homo sapiens, UniProt Q9UKW6-2 1-255).
T11 sequence: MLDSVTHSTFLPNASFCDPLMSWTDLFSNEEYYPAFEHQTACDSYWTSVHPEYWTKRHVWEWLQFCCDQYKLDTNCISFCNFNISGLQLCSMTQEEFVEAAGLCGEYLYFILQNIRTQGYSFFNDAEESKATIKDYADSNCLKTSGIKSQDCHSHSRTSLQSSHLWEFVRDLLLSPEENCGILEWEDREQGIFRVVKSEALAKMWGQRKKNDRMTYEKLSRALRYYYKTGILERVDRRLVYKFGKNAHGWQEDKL
As to conditions: protein: recombinant; tags: N-terminal GST; dsDNA, one strand shown. A digest of the protocol:
as §1

Assay [17] addresses T12, ETV3 (Homo sapiens, UniProt P41162-2 1-143).
T12 sequence: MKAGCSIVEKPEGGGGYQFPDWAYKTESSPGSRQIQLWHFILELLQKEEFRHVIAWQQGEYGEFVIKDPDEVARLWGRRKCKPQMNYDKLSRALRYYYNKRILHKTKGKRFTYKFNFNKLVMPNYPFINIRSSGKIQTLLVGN
As to conditions: protein: recombinant; tags: N-terminal GST; dsDNA, one strand shown. A digest of the protocol: as §1

Assay [18] addresses ETV6 (Homo sapiens, UniProt P41212 1-452). As to conditions: protein: recombinant; tags: N-terminal GST; dsDNA, one strand shown. The procedure, abridged:
as §1

Chain of HSF1 (Q00613 whole entry): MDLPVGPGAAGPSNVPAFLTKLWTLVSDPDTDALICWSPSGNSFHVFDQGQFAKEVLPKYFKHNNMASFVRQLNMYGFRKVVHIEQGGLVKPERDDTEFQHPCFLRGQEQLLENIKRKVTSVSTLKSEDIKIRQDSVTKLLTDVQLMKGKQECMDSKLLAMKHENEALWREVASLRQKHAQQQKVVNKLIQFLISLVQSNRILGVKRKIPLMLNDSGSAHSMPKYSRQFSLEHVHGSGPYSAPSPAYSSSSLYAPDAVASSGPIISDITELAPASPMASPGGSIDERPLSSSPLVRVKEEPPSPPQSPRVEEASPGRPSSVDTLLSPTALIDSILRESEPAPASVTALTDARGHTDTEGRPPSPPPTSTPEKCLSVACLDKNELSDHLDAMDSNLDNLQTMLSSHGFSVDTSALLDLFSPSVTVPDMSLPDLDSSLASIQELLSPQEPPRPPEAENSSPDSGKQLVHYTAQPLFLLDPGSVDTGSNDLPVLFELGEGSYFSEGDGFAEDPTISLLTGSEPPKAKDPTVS
Chain of ETV6 (P41212 whole entry): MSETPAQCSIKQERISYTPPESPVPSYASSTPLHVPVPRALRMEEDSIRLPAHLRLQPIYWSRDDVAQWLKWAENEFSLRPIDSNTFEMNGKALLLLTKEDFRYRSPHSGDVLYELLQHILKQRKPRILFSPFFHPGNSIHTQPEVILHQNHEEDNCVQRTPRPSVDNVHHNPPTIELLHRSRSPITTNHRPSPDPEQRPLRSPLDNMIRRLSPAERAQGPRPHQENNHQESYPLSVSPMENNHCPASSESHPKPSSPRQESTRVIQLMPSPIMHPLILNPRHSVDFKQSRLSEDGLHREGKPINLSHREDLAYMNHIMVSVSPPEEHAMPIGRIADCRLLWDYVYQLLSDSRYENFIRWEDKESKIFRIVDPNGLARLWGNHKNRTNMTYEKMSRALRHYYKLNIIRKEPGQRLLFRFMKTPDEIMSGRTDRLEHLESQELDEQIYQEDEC
Chain of ETV1 (P50549 whole entry): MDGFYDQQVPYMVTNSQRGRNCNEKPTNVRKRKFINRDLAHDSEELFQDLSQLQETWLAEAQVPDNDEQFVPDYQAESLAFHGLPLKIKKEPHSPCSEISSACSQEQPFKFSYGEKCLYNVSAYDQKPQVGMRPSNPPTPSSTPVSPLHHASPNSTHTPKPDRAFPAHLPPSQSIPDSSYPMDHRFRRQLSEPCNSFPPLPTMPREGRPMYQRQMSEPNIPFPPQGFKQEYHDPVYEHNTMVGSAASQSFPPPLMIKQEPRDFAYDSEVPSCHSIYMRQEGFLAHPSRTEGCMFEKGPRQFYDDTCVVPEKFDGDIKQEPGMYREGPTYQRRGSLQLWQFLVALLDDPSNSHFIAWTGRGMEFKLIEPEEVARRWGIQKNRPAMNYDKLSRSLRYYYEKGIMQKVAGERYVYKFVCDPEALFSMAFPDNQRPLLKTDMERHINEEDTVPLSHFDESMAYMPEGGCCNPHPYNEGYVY

Regarding CACGAT, the binding signal in assay [1] is 1.23 fold enrichment (6-mer frequency, TF over GST control); in assay [2], 1.26 fold enrichment (6-mer frequency, TF over GST control); in [3], 1.27 fold enrichment (6-mer frequency, TF over GST control); in [4], 1.55 fold enrichment (6-mer frequency, TF over GST control); in assay [5], 1.34 fold enrichment (6-mer frequency, TF over GST control); in assay [6], 1.24 fold enrichment (6-mer frequency, TF over GST control). Further, the binding signal in [7] was 1.17 fold enrichment (6-mer frequency, TF over GST control); in assay [8], 1.36 fold enrichment (6-mer frequency, TF over GST control); in assay [9], 1.39 fold enrichment (6-mer frequency, TF over GST control); in assay [10], 1.28 fold enrichment (6-mer frequency, TF over GST control); in assay [11], 1.29 fold enrichment (6-mer frequency, TF over GST control); in [12] it was 1.23 fold enrichment (6-mer frequency, TF over GST control). Further, the binding signal was 1.24 fold enrichment (6-mer frequency, TF over GST control) in assay [13]; 1.26 fold enrichment (6-mer frequency, TF over GST control) in assay [14]; 1.32 fold enrichment (6-mer frequency, TF over GST control) in assay [15]; 1.17 fold enrichment (6-mer frequency, TF over GST control) in [16]; 1.29 fold enrichment (6-mer frequency, TF over GST control) in [17]; 1.27 fold enrichment (6-mer frequency, TF over GST control) in assay [18].

Values taken from paper PMC7862700, “An all-to-all approach to the identification of sequence-specific readers for epigenetic DNA modifications on cytosine”.
